Experimental findings from PubChem BioAssay (NCI) are described below.

Molecules are shown by their SMILES. The panel holds about 83,000 compounds, 20% with a hit somewhere; the sample as a whole holds those more often.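 The endpoint reported here, percent growth, reads 100 for growth as untreated, 0 for no net growth and -100 for all cells dead.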 Activity calls are given as the source filed them. The calls were made as follows: active = growth percent below 10; inactive = the rest.

The assay concerns SN12C renal. Nature of the assay: NCI-60 one-dose screen, 48 h (100 = growth as untreated, 0 = no growth, -100 = all killed). The settings on record: 10 µM unless noted.
As for `COc1cc(OC)cc(C2=C3CC[C@@H]4[C@H](CC[C@]5(C)C(=O)CC[C@@H]45)C3=CC3C(O)c4cccnc4N4C(=O)COC234)c1` (stereo not given in full), the growth was 101% (inactive). As for `CC(=O)Cc1nsc(NC(=O)c2cc(-c3cc(Cl)cc(Cl)c3)oc2C)n1`, the growth is 98.8% (inactive). Then `CCOC(=O)c1cn2ncnc(Oc3ccc(NC(=O)NC4CCCCC4)c(Cl)c3)c2c1C`, with 72.8% (inactive); and `Cc1nnc(NC(=O)c2nc(S(=O)(=O)Cc3ccc(F)cc3)ncc2Cl)s1`, with 64.7% (inactive). As for `C#CCOc1ccc2ncnc(Nc3ccc(NC(=O)CCl)cc3)c2c1`, the growth was -13.2% (active). Then `CCOC(=O)C#Cc1c(C(=O)OCC)nnn1[C@@H]1O[C@H](CO)[C@H]2OC3(CCCCC3)O[C@H]21`, with 75.6% (inactive). Then `C/C(=N/O)c1ccc(F)cc1`, with 81.4% (inactive); and `CCOC(=O)Cn1c(O)c(N=Nc2ccc(S(N)(=O)=O)cc2)c2cc(Br)ccc21`, with 88.2% (inactive); and `Cc1nc(N2CCOCC2)sc1S(N)(=O)=O`, with 94.5% (inactive). Then `COc1ccc(OC)c(C(=O)/C=C/c2cc3c(c(OC)c2OC)OCO3)c1`, with 74.7% (inactive); and `O=c1oc2ccccc2cc1C1=NN=C(SCc2ccccc2)SC1`, with 103% (inactive). For the compound `COc1ccc(C(=S)N2CCN(c3ccccc3Cl)CC2)cc1OC`, the growth is 100% (inactive). As to `Cc1ccc(/C=C2\CN(C(=O)OC(C)(C)C)C/C(=C\c3ccc(C)cc3)C2=O)cc1`, the growth was 60.7% (inactive). As for `O=C(Nc1nn(-c2ccc(Cl)cc2Cl)nc1-c1ccccc1)c1ccccc1`, the growth is 98.9% (inactive). `CCN(CC)c1ccc(/C=C/C(=O)c2ccc(Nc3nc(Nc4ccccc4)nc(Nc4ccccc4)n3)cc2)cc1`: the growth is 74% (inactive). Then `COC(=O)[C@H]1CCCN1C[C@@H](O)CN1C(=O)/C(=C\c2cc(OC)c(OC)c(OC)c2)c2ccccc21`, with 98.2% (inactive); and `CN(C)c1ccc(Nc2cc(-c3cccc(OC(F)(F)F)c3)nc3ccc(N4CCCC4)cc23)cc1`, with 40.3% (inactive); and `O=C(Nc1cc(Cl)ccc1O)c1ccc(Nc2ccnc(C(F)(F)F)c2)cc1`, with 35.6% (inactive).

As for `COc1cc(OC)c2sc(-c3ccc(-n4cncc4-c4ccc(OC)c(OC)c4)cc3)nc2c1`, the growth is 72.3% (inactive).

As for `O=C1c2cccnc2C(=O)c2c1c(C(=O)NCCCN1CCCCC1)c1ccccn21`, the growth was -65.1% (active). Then `CCOC(=O)c1ccc2[nH]c(O)c(C(=Nc3ccc(N(C)C(=O)CN4CCN(C)CC4)cc3)c3ccccc3)c2c1`, with 11.4% (inactive); and `CCN1C(=O)N(CC)C2C1NN=c1s/c(=C\c3cccc([N+](=O)[O-])c3)c(=O)n12` (stereo not given), with 25.5% (inactive). Take `CC1=C(Nc2ccc(N3CCN(C)CC3)cc2)C(=O)c2cncnc2C1=O`: the growth is 98.5% (inactive). Then `O=C1Nc2ccc(Br)cc2/C1=N/c1n[nH]c(=S)s1`, with 96.6% (inactive). `CCN(c1ccc(Cl)cc1)c1nc(-c2ccc([N+](=O)[O-])cc2)cs1`: the growth was 98.5% (inactive). Then `C=C(C)[C@@H]1CC[C@]2(C)[C@H](CC=C3[C@@H]4[C@H](C)[C@@H](C)CC[C@]4(CO)CC[C@]32C)[C@@]1(C)CCCN`, with -4.38% (active); and `O=C(/C=C(/C=C/c1cccc2[nH]ccc12)OB(F)F)/C=C/c1cccc2[nH]ccc12`, with -1.2% (active); and `CCN1CC(=O)N(/N=C2\C(=O)Nc3ccccc32)C1=S`, with 86.1% (inactive). `CCN1CCN(c2cc(C(=O)Nc3nc(-c4cc(OC)c(OC)c(OC)c4)cs3)cc(C(F)(F)F)c2)CC1`: the growth is 71.8% (inactive). Then `COc1ccc(-c2nc(/C=C3\SC(=NCc4ccccc4)NC3=O)c3ccccn23)cc1`, with -19.7% (active); and `CCOC(=O)C(=Cc1cccc(Br)c1)C(=O)OCC`, with 34.8% (inactive); and `N#CC1=C(N)Oc2c(sc3c(F)cccc23)C1c1ccc(F)cc1` (stereo not given), with 42.4% (inactive). With `CCOc1nc(-c2ccccc2)cc2c(O)c(C(=O)NN)[nH]c(=O)c12`, the growth was 109% (inactive).

Turning to `O=C1c2cccc(NCCN=Cc3cc(O)ccc3O)c2C(=O)c2c(NCCN=Cc3cc(O)ccc3O)cccc21`, the growth was -24.7% (active). `C=CCn1cc(-c2nc3ccccc3s2)c2cc(-c3ccc4c5c(cccc35)C(=O)N(N)C4=O)ccc21`: the growth was 92.1% (inactive). Regarding `CCOC(=O)CNP(=O)(OC[C@@H](Cc1ccccc1)NC(=O)c1cc2ccccc2s1)Oc1ccccc1` (stereo not given in full), the growth was 84.9% (inactive).

Turning to `CCC(=C(c1ccc(OCCN2CCCC2)cc1)c1ccc(OCCN2CCCC2)cc1)c1ccc(Cl)cc1`, the growth is -62.9% (active). Turning to `Oc1c(Cl)cc(Cl)c2ccc(Cn3cc(-c4ccc(C(F)(F)F)cc4)nn3)nc12`, the growth was 76.9% (inactive). Then `O=C(NCCCCNC(=O)OCc1ccc2c(Cl)cc(Cl)c(O)c2n1)OCc1ccc2c(Cl)cc(Cl)c(O)c2n1`, with 28.1% (inactive); and `CCN(CC)CCNC(=O)c1cn2ncnc(Oc3ccc(NC(=O)Nc4ccc(Cl)c(C(F)(F)F)c4)c(F)c3)c2c1C`, with 62.5% (inactive).
